LYPLA2 counter: blocks human lysophospholipase 2, a PME1 counter-screen; O95372; recombinant LYPLA2, FP-Rh probe fluorescence polarization; inhibition, % at 5.9 µM; 320,000 compounds, 0.38% hits; AID 2177;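 active = inhibition above the screen-wide mean plus 3 SD, limit set per campaign, cut at about 26% in these data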
Target sequence (O95372 whole entry, looked up): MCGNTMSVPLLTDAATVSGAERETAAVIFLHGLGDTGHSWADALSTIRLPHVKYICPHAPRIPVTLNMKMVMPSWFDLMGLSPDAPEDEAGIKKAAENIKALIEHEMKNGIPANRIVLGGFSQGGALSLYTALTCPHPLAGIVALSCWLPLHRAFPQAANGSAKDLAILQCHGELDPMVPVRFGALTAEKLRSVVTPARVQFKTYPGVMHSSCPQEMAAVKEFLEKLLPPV
PAFAH1B3 inh: PAFAH1B3 (human) inhibition. Q15102. recombinant PAFAH1B3, FP-rhodamine probe, fluorescence polarization. inhibition, % at 3.39 µM. 340,000 compounds, 0.28% hits;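 active = inhibition above the screen-wide average of all tested compounds plus 3 SD, cut at about 25% in these data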
Target sequence (Q15102 whole entry, looked up): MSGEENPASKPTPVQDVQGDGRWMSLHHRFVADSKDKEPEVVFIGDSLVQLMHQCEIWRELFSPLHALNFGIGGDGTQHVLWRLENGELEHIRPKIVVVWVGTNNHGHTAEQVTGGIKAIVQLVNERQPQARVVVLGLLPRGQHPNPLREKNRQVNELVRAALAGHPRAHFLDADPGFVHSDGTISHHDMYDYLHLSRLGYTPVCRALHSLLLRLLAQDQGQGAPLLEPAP
PAFAH1B2 FP inh: PAFAH1B2 (human) inhibition | 340,000 compounds, 1.2% hits | recombinant PAFAH1B2, FP-rhodamine activity probe, fluorescence polarization | P68402 | inhibition, % at 3.39 µM;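 active = inhibition above the mean of all tested compounds plus 3 SD, cut at about 24% in these data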
pPAFAH inh: pPAFAH (human) enzyme inhibition; recombinant pPAFAH, FP-rhodamine probe fluorescence polarization; 330,000 compounds, 1.5% hits; Q13093; inhibition, % at 3.39 µM;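 active = inhibition above the mean inhibition across the screen plus 3 SD, cut at about 25% in these data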;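 note: inhibitors block binding of the rhodamine activity-based probe so polarization drops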
PAFAH2 inh: PAFAH2 (human) inhibition; Q99487; recombinant PAFAH2, FP-rhodamine activity probe, fluorescence polarization; inhibition, % at 3.39 µM; 340,000 compounds, 0.99% hits; AID 492956;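 active = inhibition above the mean over all tested compounds plus 3 SD, cut at about 30% in these data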;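 note: inhibitors block probe labeling of enzyme so polarization drops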
LYPLA1 counter: LYPLA1 (human) inhibition in PME1 counter-screen; inhibition, % at 5.9 µM; recombinant LYPLA1, FP-Rh probe fluorescence polarization; O75608; AID 2174; 320,000 compounds, 0.16% hits;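 active = inhibition above the mean of all tested compounds plus 3 SD, set per campaign, cut at about 14% in these data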;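 note: inhibitors block serine hydrolase probe labeling of LYPLA1 so polarization falls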
Large screens that a line does not name were inactive. An excerpt weighted towards active compounds, which were near 2.9% of everything screened.

COc1ccc(CCNC(=O)COC(=O)/C=C/c2ccc(OCC#N)c(OC)c2)cc1	none
N/C(CN1CCSCC1)=N\OCc1c(F)cccc1Cl	none
CC1CC(C)CN(C(=O)CN2C(=O)NC(c3ccccc3)(c3ccccc3)C2=O)C1 (stereo unspecified)	PAFAH1B2 FP inh 26.1
CCOc1cc(C(=O)OCc2ccc([N+](=O)[O-])cc2)ccc1OCC(=O)N1CCOCC1	none
Cc1ccc(C(C)C)c(OCC(=O)NNCC(=O)Nc2cccc(F)c2)c1	PAFAH1B2 FP inh 25.4 (no result: LYPLA2 counter, LYPLA1 counter)
Cc1ccc(S(=O)(=O)N2CCN(C(=O)CSc3ncn[nH]3)CC2)c(C)c1	none
COc1ccc(NC(=S)NCCN2CCC(C)CC2)cc1Cl	none
Fc1ccccc1NC(=S)N1CCN(Cc2ccccc2)CC1	pPAFAH inh 32
S=C(NCCc1ccc(Cl)cc1)NC1CCCCC1	PAFAH1B2 FP inh 34
CC12CCC(C(=O)Nc3ccc4c(c3)OCCO4)(OC1=O)C2(C)C (stereo unspecified)	none
CCN(CC)c1nc2c3c(nc4c(c3c1C#N)CC(=O)N4c1ccc(Cl)cc1)NC(C)=N2	pPAFAH inh 64
CC(=O)C(C(C)=O)c1cc(NS(=O)(=O)c2ccccc2)ccc1NS(=O)(=O)c1ccccc1	none
CN(C)c1ccc(O)c2c1CC1CC3C(N(C)C)C(=O)C(C(N)=O)=C(O)[C@@]3(O)C(=O)C1=C2O (stereo partly specified)	pPAFAH inh 33
CSCC[C@H](NC(=O)[C@H]1N2C(=O)c3ccccc3C2SC1(C)C)C(=O)NCc1ccncc1 (stereo partly specified)	none
O=C(COC(=O)Cc1ccc(Cl)cc1)Nc1ccc(OC(F)F)cc1	pPAFAH inh 29
CCc1ccc2[nH]c3nc(N/N=C/c4ccc(O)cc4O)nnc3c2c1	PAFAH1B3 inh 26, pPAFAH inh 28
Cn1c(N)c(C(=O)COC(=O)c2ccnc3ccccc23)c(=O)n(C)c1=O	none
Cc1cc(C)nc(NC(=S)Nc2ccc(Br)cc2Cl)c1	none
CCCn1nc(C(=O)Nc2cccc(C(=O)OC)c2)c2ccccc2c1=O	none
CC1(OC(=O)c2ccc(Cl)nc2)C(=O)C=C2C=C(C3CC3)OC=C2C1=O (stereo unspecified)	pPAFAH inh 44, LYPLA1 counter 21 (no result: PAFAH1B3 inh, PAFAH1B2 FP inh, PAFAH2 inh)
Cc1ccc(N(CC(=O)NN=C2CCN(C)CC2)S(=O)(=O)c2ccccc2)c(C)c1	none
O=C(NCCc1ccc(Cl)cc1)C1CCC(=O)N1C1CCCC1 (stereo unspecified)	PAFAH1B2 FP inh 56
COc1cc([C@@H]2CC=C(C(=O)O)[C@H](c3ccccc3)N2S(=O)(=O)c2ccc(C)cc2)cc(OC)c1OC	none
COC(=O)c1ccsc1NS(=O)(=O)c1ccccc1	pPAFAH inh 28
Cc1ccc(-c2csc3ncnc(NCCN4CCOCC4)c23)cc1	none
N/C(=N\N=C\c1ccc2c(c1)OCO2)c1nonc1N	none
CCNC(=S)NNC(=O)c1nn(C)c(C)c1Cl	none
O=C1CCCN1c1ccc(S(=O)(=O)Oc2ccc(Cl)cc2)cc1[N+](=O)[O-]	PAFAH1B2 FP inh 69.0
CCCCCCc1c(O)c2ccccc2[nH]c1=O	none
Cc1cc(/C=N/n2cnnc2)c(C)n1-c1ccc(OCc2ccccc2F)cc1	pPAFAH inh 27
CCc1ccc(S(=O)(=O)/N=C2\C=C(Nc3ccc(C(=O)O)cc3)C(=O)c3ccccc32)cc1	PAFAH1B3 inh 58, PAFAH1B2 FP inh 32, pPAFAH inh 33, PAFAH2 inh 50
Cc1ccc(-c2cnc(C3CC3)o2)cc1S(=O)(=O)Nc1ccccc1	pPAFAH inh 31
O=C(Nc1ccc(Cl)c(Cl)c1)Nc1ccccc1O	none
CN1CCc2nc(NC(=O)COc3ccc4ccccc4c3)sc2C1	none
COc1ccc(OC)c(CCNC(=O)c2ccc(CS(=O)(=O)c3ccc(Br)cc3)o2)c1	PAFAH1B2 FP inh 27
O=C(NNC(=O)c1cccnc1SCc1cccc([N+](=O)[O-])c1)c1ccccn1	none
